Values joined by “and” are separate entries in the source; they are usually repeats but may differ in a detail not shown here. Equal values may be shown once. Some structures have more than one record in an assay (separate samples or runs), and their calls can disagree. Active and inactive are the calls of the source. The calls were made as follows: active = hit-call score of the fitted dose curve at least 0.9, where 1 is the maximum; inactive = score below 0.9.
read-out: E-selectin (Homo sapiens) (UniProt P16581); test: BSK_3C_Eselectin: BioMAP Diversity Plus: 3C Assay for Eselectin Biomarker Activity (AID 2283015); details: primary human endothelial cells (HUVEC); actives raise or lower the signal
Protocol: BSK_3C is a cell-based, multiplexed-readout assay that uses umbilical vein endothelium, a human vascular primary cell, with measurements taken at 24 hours after chemical dosing in a 96-well plate.BSK_3C_Eselectin is an assay component measured in the BSK_3C assay. It measures E-selectin antibody related to regulation of gene expression using ELISA technology.Data from the assay component BSK_3C_Eselectin was analyzed into 1 assay endpoint. This assay endpoint, BSK_3C_Eselectin, was analyzed with bidirectional fitting relative to DMSO as the negative control and baseline of activity. Using a type of binding reporter, gain or loss-of-signal activity can be used to understand changes in the signaling as they relate to the gene SELE. Furthermore, this assay endpoint can be referred to as a primary readout, because this assay has produced multiple assay endpoints where this one serves a signaling function. To generalize the intended target to other relatable targets, this assay endpoint is annotated to the cell adhesion molecules intended target family, where the subfamily is selectins.
The levels of cell surface (or secreted, indicated by the prefix "s") biomarker endpoints were measured by ELISA. Overt cytotoxicity to cells in confluent adherent cultures (all systems other than the BT system) was assessed by measuring total protein levels using sulforhodamine B (SRB) staining in parallel cultures at the time of biomarker measurements, indicated as SRB endpoints. For proliferation assays for adherent cell types, individual cell types are cultured at sub-confluence and relative cell numbers quantified by SRB staining at time points optimized for each system (48 h: 3C and CASM3C systems; 72 h: BT and HDF3CGF systems; 96 h: SAg system). SRB was performed by staining cells with 0.1% SRB after fixation with 10% TCA and reading wells at 560 nm.Viability and proliferation of PBMC (T cells) was quantified by Alamar Blue reduction for the SAg and BT systems. For PBMC viability (referred to as PBMC Cytotoxicity within the assay endpoint names), cells were plated (75,000/well in a 96-well plate) and then chemical samples added for 1 h before addition of activators, SEB and TSST-1 (20 ng/mL final concentration each). Cells were incubated for 90 h. Then, Alamar Blue (20 uL/well) (Invitrogen, Cat DAL1100) was added for 6 h, and the plates were read with a fluorescence microplate reader at 546/580 nm (excitation/emission). For PBMC proliferation, cells were plated and activated as above but incubated for only 16 h prior to addition of Alamar Blue. Plates were read after 6 h.

Chain of E-selectin (Homo sapiens) (P16581 whole entry, looked up): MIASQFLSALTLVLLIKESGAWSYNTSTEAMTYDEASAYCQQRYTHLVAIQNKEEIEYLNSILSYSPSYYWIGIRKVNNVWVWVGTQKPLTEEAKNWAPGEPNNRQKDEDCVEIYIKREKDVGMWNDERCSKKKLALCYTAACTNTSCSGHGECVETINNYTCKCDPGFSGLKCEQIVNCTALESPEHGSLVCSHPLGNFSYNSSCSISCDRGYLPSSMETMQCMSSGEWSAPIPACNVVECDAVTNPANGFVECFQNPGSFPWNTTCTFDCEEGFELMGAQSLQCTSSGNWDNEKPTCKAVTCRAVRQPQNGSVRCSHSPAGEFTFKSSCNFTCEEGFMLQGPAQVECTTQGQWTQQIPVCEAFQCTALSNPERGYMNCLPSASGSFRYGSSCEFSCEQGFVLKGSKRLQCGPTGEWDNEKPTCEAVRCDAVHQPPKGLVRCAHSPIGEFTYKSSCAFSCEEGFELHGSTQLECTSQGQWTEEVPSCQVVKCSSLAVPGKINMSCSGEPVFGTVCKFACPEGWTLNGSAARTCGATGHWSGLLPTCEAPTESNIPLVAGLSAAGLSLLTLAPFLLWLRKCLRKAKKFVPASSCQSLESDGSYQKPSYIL

Compound	AC50	outcome
CCCCC(CC)COC(=O)C=Cc1ccc(OC)cc1 (stereo not drawn)	27.5 µM (active) and 11.4 µM (active)	
CC[N+](CC)(CC(=O)Nc1c(C)cccc1C)Cc1ccccc1		inactive
OC(C(F)(F)F)(C(F)(F)F)C(O)(C(F)(F)F)C(F)(F)F	21.5 µM (active) and 30 µM (active)	
COc1ccc(C(=O)c2ccccc2O)c(O)c1		inactive
Cc1c(C(N)=O)cc([N+](=O)[O-])cc1[N+](=O)[O-]		inactive
COc1cc(CNC(=O)CCCC/C=C/C(C)C)ccc1O		inactive
CCCCCCCCCCCCCCCCCC[N+](C)(C)C	5 µM (active)	
C1CN(CCOCCN2CCOCC2)CCO1		inactive
O=[N+]([O-])c1cc(S(=O)(=O)Nc2ccccc2)ccc1Nc1ccccc1	13.3 µM (active)	inactive
Cc1cccnc1		inactive
COc1ccccc1Oc1c(NS(=O)(=O)c2ccc(C(C)(C)C)cc2)nc(-c2ncccn2)nc1OCCO		inactive
Oc1cccc2ccccc12		inactive
CCCCCCCCCCC1CO1 (stereo not drawn)	34.8 µM (active)	
CC[N+](CC)(CC(=O)Nc1c(C)cccc1C)Cc1ccccc1 (tested in a mixture with another compound)		inactive
CC(C)C1OCCN1CCOC(=O)NCCCCCCNC(=O)OCCN1CCOC1C(C)C (stereo not drawn)		inactive
CN(C)c1ccc(C(c2ccccc2)c2ccc(N(C)C)cc2)cc1	3.29 µM (active)	
CN(C)Cc1cc(C(C)(C)C)c(O)c(C(C)(C)C)c1		inactive
COC(=O)/C=C\C(=O)OC	13.6 µM (active)	
CCC[Si](OC(C)=O)(OC(C)=O)OC(C)=O		inactive
CCCCCCC(O)CCCCCCCCCCC(=O)OC (stereo not drawn)		inactive
CC(C)CC(=O)CC(C)CC(C)C (stereo not drawn)	34.6 µM (active)	
Cc1cc(-n2nc3ccc(Cl)cc3n2)c(O)c(C(C)(C)C)c1		inactive
Sc1nc2ccccc2s1		inactive
CCC(C)=NO		inactive
CN(C)CCC(c1ccc(Cl)cc1)c1ccccn1 (stereo not drawn)		inactive
O=C(C(=O)c1ccccc1)c1ccccc1		inactive
CCCCCCCCCC/C=C/C1CC(=O)OC1=O (stereo not drawn)		inactive

Source: PubChem BioAssay (EPA / NIEHS)
